FMDV inh = foot and mouth disease virus antiviral activity; FMDV antiviral cell-based qHTS; Potency, µM (series often up to 57.9 µM), for inactives: at the top dose activity change, negative = inhibition, hits mostly inhibitors; actives 1.2% (n = 410,000); calls by dose curve; tested in HEK293T cells; note: read-out not given here; potency is the fitted concentration of half-maximal effect; % is set by controls: 0 for no effect and ±100 for the full control effect; nearly all actives have a fitted effect of over 45% in size
Lassa entry inh = inhibitors of Lassa virus binding or cell entry | Lassa virus pseudotype entry inhibition, cell reporter | Potency, µM (series often up to 37.9 µM), for inactives: top-dose activity change, negative = inhibition, most hits filed as inhibitors | actives 1.2% (n = 300,000) | AID 540256; calls by dose curve; tested in HEK293 cells; note: potency is the fitted concentration of half-maximal effect; % is set by controls: 0 for no effect and ±100 for the full control effect; nearly all actives have a fitted effect of over 50% in size
HCMV inh = human cytomegalovirus inhibition; actives 4.5% (n = 410,000); activity change, negative = inhibition, % at 57.5 µM; HFF cells, HCMV-luciferase reporter, 72 h; stronger effect = lower value; in the data active = activity change below about -60%; inconclusive = no clear call, values can overlap the other calls; inactive = above about -39%; note: % is set by controls: 0 for no effect and ±100 for the full control effect
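Two-dose cell screen: HFF monolayers treated with compounds and infected with luciferase-expressing HCMV at 1 PFU/cell, 72 h at 37C, then lysed for luciferase measurement.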
HCV inh = HCV inhibition; AID 651820; Huh7.5.1 HCVcc-Cre infection, luciferase reporter, 44 h; actives 3.4% (n = 340,000); Potency, µM (top dose mostly 41.8 µM), without a hit: at the highest dose activity change, negative = inhibition, hits mostly inhibitors; active = well fitted inhibition curve with a large enough effect; inconclusive = small, poorly fitted or top-dose-only effect, or another doubt; inactive = no such curve, though single readings can be large or run the other way; note: potency is the fitted concentration of half-maximal effect; % is set by controls: 0 for no effect and ±100 for the full control effect
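Compounds are dispensed onto cells plated 4 h earlier at 1,000 per well, with HCVcc-Cre virus (about 0.5 moi) added next. Following 44 h of culture, luminescent signal is measured for 15 sec after 15 min with substrate at room temperature.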
Marburg entry inh = inhibitors of Marburg virus binding or cell entry. Marburg virus pseudotyped entry inhibition, cell reporter. Potency, µM (doses to about 37.8 µM), without a hit: at the top dose activity change, negative = inhibition, most hits filed as inhibitors. actives 1.8% (n = 300,000). AID 540276; calls by dose curve; tested in HEK293 cells; note: potency is the fitted concentration of half-maximal effect; % is set by controls: 0 for no effect and ±100 for the full control effect
SARS PLP yeast = inhibitors of SARS-CoV papain-like protease in yeast; Potency, µM (top dose mostly 32.9 µM), inactives show at the top dose activity, positive = growth rescue, hits mostly activators; actives 0.19% (n = 330,000); S. cerevisiae expressing SARS-CoV PLpro, growth rescue; calls by dose curve; note: potency is the fitted concentration of half-maximal effect; 0% is about no effect; nearly all actives have a fitted effect of over 55% in size
The depositor's hits bear a star; ! = not confirmed by another sample; [ ] = dose if it differs, or a comment. Compounds with a hit are over-represented: about 8% of the library has one in this group of screens.

What do the screens show for `Cc1ccc(S(=O)(=O)C(c2ccccc2)c2c(C)noc2C)cc1` (stereo not given)?
FMDV inh: -27%; Lassa entry inh: 0%; HCMV inh: -72*; HCV inh: -6%; Marburg entry inh: 0.63µM*; SARS PLP yeast: -33%

Results for Cn1c(CCN2CCCCC2)nc2cc(NC(=O)COc3ccc(Cl)cc3)ccc21 ?
FMDV inh: -15%; HCMV inh: -70*; HCV inh: inconclusive; SARS PLP yeast: 2%

Results for COc1ccc(Nc2cc3c(cn2)cc(-c2cccc(C(F)(F)F)c2)n3C)c(OC)c1 ?
HCMV inh: -1

What do the screens show for `CN(CCOc1ccc(Cl)cc1)c1ccc(S(=O)(=O)N2CCCCC2)cn1`?
FMDV inh: -24%; Lassa entry inh: inconclusive; HCMV inh: -11; HCV inh: 14µM*; Marburg entry inh: inconclusive; SARS PLP yeast: -2%

Results for Cn1c(N2CCOCC2)c(/C=N/OC(=O)c2cccnc2Cl)c2ccccc21 ?
FMDV inh: -17%; Lassa entry inh: 11%; HCMV inh: 9; HCV inh: -2%; Marburg entry inh: 21%[46.1 µM]; SARS PLP yeast: 1%

How did COc1ccc(S(=O)(=O)N(CC(=O)NC(C)c2ccccc2)c2ccc(C)cc2)cc1OC (stereo not given) do in these assays?
FMDV inh: inconclusive; Lassa entry inh: inconclusive; HCMV inh: -88*

What do the screens show for `COc1cc(C2c3c(-c4ccccc4O)n[nH]c3C(=O)N2Cc2ccco2)ccc1OCC(C)C` (stereo not given)?
FMDV inh: -21%; Lassa entry inh: inconclusive; HCMV inh: 0; Marburg entry inh: inconclusive

Results for CN(Cc1ccc(Cl)c(Cl)c1)C(c1cc2ccccc2o1)c1nnnn1C(C)(C)C (stereo not given) ?
FMDV inh: 22µM*; HCMV inh: -78*

Results for Cc1ccc(NC(=O)C2CCCN(c3ncnc4onc(C)c34)C2)cc1Cl (stereo not given) ?
FMDV inh: 20µM*; Lassa entry inh: 3%[46.1 µM]; HCMV inh: -3

What do the screens show for `COc1nnc(-c2ccc(N3CCCCC3)c(NC(=O)c3ccccc3Cl)c2)c2ccccc12`?
FMDV inh: inconclusive; Lassa entry inh: inconclusive; HCMV inh: -99*; Marburg entry inh: inconclusive

What do the screens show for `COc1ccccc1NC(=O)N1CC(=O)N2[C@H](CO)[C@@H](c3ccc(Br)cc3)[C@H]2C1`?
HCMV inh: 3

How did Cc1cccc(-c2nn(-c3ccccc3)cc2C(=O)Nc2cccc(S(=O)(=O)NC3=NCCC3)c2)c1 do in these assays?
FMDV inh: 56%; Lassa entry inh: -1%; HCMV inh: -17; HCV inh: -32%; Marburg entry inh: -23%; SARS PLP yeast: -1%

Results for O=C(Nc1ccc(Nc2ccncc2)cc1)c1ccc([N+](=O)[O-])cc1 ?
FMDV inh: inconclusive; HCMV inh: -90*; HCV inh: 11µM*; SARS PLP yeast: 1%

What do the screens show for `NNC(=O)C1=NN=C(C23CC4CC(CC(C4)C2)C3)C1`?
Marburg entry inh: 17%[46.1 µM]

How did CCc1cccc(NC(=O)C2CCN(c3ncnc4sc(C)c(C)c34)CC2)c1 do in these assays?
FMDV inh: inconclusive; HCMV inh: -39; HCV inh: 11µM*; SARS PLP yeast: -12%

Results for O=C(CSCc1nc2ccccc2[nH]1)N1CCN(c2cccc(Cl)c2)CC1 ?
FMDV inh: 35µM*; Lassa entry inh: -28%; HCMV inh: -27; HCV inh: -4%; Marburg entry inh: inconclusive; SARS PLP yeast: 0%

Results for COC1C(CO)OC(n2c3c(Cl)cccc3c3c4c(c5c6cccc(Cl)c6[nH]c5c32)C(=O)NC4=O)C(O)C1O (stereo not given) ?
FMDV inh: -19%; Lassa entry inh: inconclusive; HCMV inh: -98*; HCV inh: inconclusive; Marburg entry inh: inconclusive

What do the screens show for `COC(=O)[C@@H]1[C@@H](c2ccccc2)[C@H]2C(=O)c3c(OC)cc(OC)cc3O[C@@]12c1ccc(OC)cc1`?
Marburg entry inh: 3%[14.2 µM]

What do the screens show for `Cc1ccc(N(CC(=O)NCCc2ccccc2C)S(=O)(=O)N(C)C)cc1`?
FMDV inh: -6%; Lassa entry inh: 0%[46.1 µM]; HCMV inh: -13; Marburg entry inh: inconclusive

How did COC(=O)c1ccccc1NC(=O)c1ccc2c(c1)CCN2S(C)(=O)=O do in these assays?
FMDV inh: -3%; Lassa entry inh: -20%[46.1 µM]; HCMV inh: -16; Marburg entry inh: 12%[46.1 µM]

How did CN1CCN(c2ccc(NC(=O)N3CCc4ccccc43)cc2)CC1 do in these assays?
FMDV inh: 18µM*; Lassa entry inh: -31%[46.1 µM]; HCMV inh: -78*; HCV inh: 8%; Marburg entry inh: inconclusive; SARS PLP yeast: 1%

How did COc1ccc(NS(=O)(=O)c2ccc(N/N=C(\C)c3ccncc3)c([N+](=O)[O-])c2)cc1 do in these assays?
FMDV inh: -13%; Lassa entry inh: 12µM*; HCMV inh: -67*; HCV inh: 4.5µM*; Marburg entry inh: 6.3µM*; SARS PLP yeast: 21%

Results for COC(=O)c1cc(=O)nc(NN=C2c3ccccc3-c3ccccc32)s1 ?
FMDV inh: -20%; HCMV inh: -66*

What do the screens show for `COCCOC(=O)c1[nH]c2c(c1C)C(=O)CC(c1ccco1)C2` (stereo not given)?
FMDV inh: inconclusive; HCMV inh: -67*; HCV inh: inconclusive; SARS PLP yeast: -7%

Results for CN(c1ccccc1)S(=O)(=O)c1ccc(Cl)c(C(=O)Nc2ccncc2)c1 ?
FMDV inh: inconclusive; HCMV inh: -26; HCV inh: inconclusive; SARS PLP yeast: 2%

How did COc1cccc(CC(=O)Nc2ccc3nc(Nc4cccc(C(F)(F)F)c4)cc(C)c3c2)c1 do in these assays?
FMDV inh: inconclusive; Lassa entry inh: -22%[46.1 µM]; HCMV inh: -72*

What do the screens show for `COc1ccc(CN(CCN(C)C)c2ccccn2)cc1`?
FMDV inh: -3%; Lassa entry inh: -15%; HCMV inh: -4; HCV inh: inconclusive; Marburg entry inh: 16µM*!; SARS PLP yeast: -2%

How did CCOc1ccc2nc(N3CCC(C(=O)N4CCN(c5ncccn5)CC4)CC3)sc2c1 do in these assays?
FMDV inh: inconclusive; HCMV inh: 20; HCV inh: -11%; SARS PLP yeast: -2%

Results for COc1ccc(CNC(=O)Cn2ccc3cc(S(=O)(=O)N4CCCCC4)ccc32)cc1OC ?
FMDV inh: -2%; Lassa entry inh: 24%[46.1 µM]; HCMV inh: -3
